Each structure is given as a SMILES string. Out of some 2,300 compounds screened, about 550 (24%) were called active. How the calls were made is not given here. Not all results are given here. Results with a measured potency or affinity are listed apart.

The experiment can be described thus: Vero E6 cell cytotoxicity, dose response, cytotoxicity control for non-replicating M. tuberculosis project, secondary assay (AID 492998). Conditions: series mostly up to 20 µM.
Regarding `Clc1cccc(/C=N\Nc2nccs2)c1`, the call was inactive.
With `Cc1ccc(OCC(=O)OCc2c(C)noc2C)cc1C`, the result was inactive.
Regarding `CCOC(=O)CN1NC2(CCCC(C)C2)NC1=S` (configuration not stated), the call was inactive.
As for `Clc1c(OCCCn2ccnc2)ccc2ccccc12`, the outcome was inactive.
Consider `Cn1c(=O)c(Oc2ccc(Cl)cc2)c(O)c2ccccc21`, for which the outcome was inactive.
Regarding `CCn1c(=O)c(C(=O)Nc2ncccc2C)c(O)c2ccccc21`, the compound was classed as inactive.
The same measure for `Cc1cccnc1NC(=O)c1c(O)c2ccccc2n(C)c1=O`: “inactive”; for `C=CCn1c(=O)c(C(=O)Nc2cccnc2)c(O)c2ccccc21`: “inactive”; for `COc1ccc(C(O)CNc2ccc(C)cc2)cc1` (configuration not stated): “inactive”.
As for `COc1ccc(NC(=O)c2nc3ccccc3s2)cc1`, the entry is “inactive”; as for `CC(C)c1cc(C(=O)N/N=C/C=C/c2ccccc2)n[nH]1`, “inactive”; as for `O=C(COc1ccccc1)Nc1ccc(Cl)cn1`, “inactive”.
As for `O=C(NCc1ccccc1CN1CCCC1)c1cc2ccccc2o1`, the result was inactive.
The same measure for `O=Cc1ccnc(-c2ccc(OC(=O)c3ccco3)cc2)n1`: “inactive”.
With `CCC1CCc2sc(C(=O)NCC3CCCO3)cc2C1` (configuration not stated), the compound was classed as inactive.
On to `CCOc1cc(C=O)cc(N=Nc2cccc([N+](=O)[O-])c2)c1O`, for which the compound was called inactive.
As for `O=C(COc1ccc2ccccc2c1Br)N1CCCC1`, the entry is “inactive”; as for `CCCn1c(=O)c(C(=O)N/N=C/c2ccccc2F)c(O)c2ccccc21`, “inactive”.
For `Nc1nonc1C(=O)N/N=C/c1ccc([N+](=O)[O-])o1`, the compound was classed as inactive.
As for `CC1=NN(C(=O)c2ccoc2C)C(O)(C(F)(F)F)C1` (configuration not stated), the entry is “inactive”; as for `COC(=O)C(O)(c1ccc(NC(=S)NC(=O)c2ccccc2)cc1)C(F)(F)F` (configuration not stated), “inactive”; as for `CCOC(=O)Nc1ccc2c(c1)N(C(=O)CCCl)c1ccccc1[S@]2=O`, “inactive”.
For the compound `C=CCn1c(O)c(C(C)=Nc2ccc(C(=O)OCC)cc2)c(=O)[nH]c1=O`, the compound was called inactive.
In the case of `CCCCNC(=O)Nc1nnc(-c2ccc(Cl)cc2)o1`, the compound was called inactive.
For the compound `CCOC(=O)c1ccc(NC2OC(=O)c3ccccc32)cc1` (configuration not stated), the compound was classed as inactive.
Regarding `C=CCN=C1SC(CC)C(=O)N1S(=O)(=O)c1ccc(C)cc1` (configuration not stated), the call was inactive.
As for `Cc1ccc(C(=O)CCC2CCCC2=O)cc1` (configuration not stated), the compound was classed as inactive.

The record behind these values is PubChem BioAssay AID492998 (Southern Research Specialized Biocontainment Screening …, 2010).
